Test results taken from PubChem BioAssay (NCATS).
Values without a mark were called inactive. Inconclusive results are not listed. A call without a number means that no potency is given here. The source made the active and inactive calls. Unless noted, calls follow the shape of the dose curve; as a rule, active = well fitted curve in the direction sought with a large enough effect; inconclusive = small, poorly fitted or top-dose-only effect, or another doubt; inactive = no such curve, though single readings can be large; an effect the other way counts as inactive or inconclusive.

What was measured:
[1] = qHTS for differential inhibitors of proliferation of Plasmodium falciparum line 7G8 (AID 1815);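 also: parasite growth measured after three days of incubation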; also: potency is read from the fitted curve at half-maximal effect
[2] = qHTS for differential inhibitors of proliferation of Plasmodium falciparum line GB4 (AID 1816); details: Potency: Plasmodium falciparum GB4 proliferation inhibition;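 also: parasite growth measured after 72 h incubation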; also: potency is read from the fitted curve at half-maximal effect
[3] = qHTS for differential inhibitors of proliferation of Plasmodium falciparum line W2 (AID 1883); details: Potency: Plasmodium falciparum W2 proliferation inhibition;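 also: parasites grown with compound for 72 h before lysis and staining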; also: potency is read from the fitted curve at half-maximal effect
[4] = qHTS Assay for Modulators of Human Peripheral Myelin Protein 22 (PMP22) Expression/Activity (AID 1967; active = well fitted curve in the direction sought with a large enough effect in the signal ratio; the % refers to the signal ratio)
Summary of the method: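 Mouse MSC80 Schwann cells carrying Pmp22 promoter–green click beetle luciferase plus EF-alpha–red luciferase control, dosed 24 h at 37 °C. Dual-filter luminescence, overlap-corrected; %Activity from green/red ratio normalised to untreated cells, concentration-response curves fitted.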

[5] = target: Calcium and integrin-binding protein 1 (Homo sapiens) (UniProt Q99828); assay: Confirmatory qHTS for Identification of Calcium Integrin Binding Protein 1 (CIB1) Competitor (AID 1508617); also: nearly all actives have a fitted effect of over 65% in size; also: potency is read from the fitted curve at half-maximal effect
Summary of the method: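 Fluorescence polarization competition: CIB1-GST (1 uM final) in 5 mM HEPES pH 7.4, 125 mM NaCl, 5 mM CaCl2, 0.01% Tween20 preincubated 15 min RT with compound (up to 114 uM), then FITC-alphaIIb peptide (100 nM) added, 15 min RT.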

[6] = qHTS profiling for inhibitors of Plasmodium falciparum proliferation (AID 504749); also: potency is read from the fitted curve at half-maximal effect; nearly all actives have a fitted effect of over 60% in size; details: P. falciparum in erythrocytes, SYBR Green DNA, 72 h
Summary of the method: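 Readout was DNA-dye fluorescence from lysed cultures, ex 485/em 535 nm. Parasitized red cells had grown 72 h with compound; data scaled between 0.29 uM artemisinin and DMSO wells and corrected using vehicle-only plates.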

[7] = AP1 Signaling Pathway (AID 357; active = well fitted curve in either direction with a large enough effect, not every such curve was filed as active;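 also: ME-180 reporter cells stimulated with EGF at its EC50 level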); details: ME-180 AP-1-bla reporter, EGF-induced, beta-lactamase ratio, 5 h; at 7.69 µM (top of the series) unless noted
Summary of the method: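 In this screen, ME-180 cells in Opti-MEM with 0.5% dialyzed FBS received EC50 EGF and compound titrations for 5 h. AP-1 reporter beta-lactamase was detected via CCF4 ratio, giving AC50 for positive and negative modulators.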

[8] = target: Cytochrome P450 1A2 (Homo sapiens) (UniProt P05177); assay: p450-cyp1a2 (AID 410; calls by dose curve; also: potency is read from the fitted curve at half-maximal effect)
Summary of the method: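 Human CYP1A2 (20nM) demethylated Luciferin-ME at its Km (100uM) in 100mM KPO4. After 10 min compound preincubation, NADPH regeneration ran the reaction 60 min at room temperature. Luciferin was read by luminescence, normalized to 57 uM furafylline.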

[9] = NFAT Signaling Pathway (AID 444; active = well fitted curve in either direction with a large enough effect, not every such curve was filed as active;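 also: carbachol stimulus at about its EC50 of 1 µM final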); details: Jurkat NFAT-bla M1, carbachol, beta-lactamase ratio, 5 h; at 7.69 µM (top of the series) unless noted
Summary of the method: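 Jurkat cells with NFAT-driven β-lactamase reporter and co-expressed M1 receptor, stimulated with carbachol (final 1 uM, ~EC50), compound titration, 5 h at 37 °C. CCF4 loaded 1 h at RT; 460/530 nm ratio gave %activity and AC50.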

[10] = Stat Signaling Pathway (AID 446; active = well fitted curve in either direction with a large enough effect, not every such curve was filed as active;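 also: ME-180 cervical cancer cells given 40 pM IL-6 alongside compound; SIE-controlled beta-lactamase reporter measured as 460/530 nm FRET emission ratio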); details: ME-180 SIE beta-lactamase reporter, IL-6 stimulated, 5 h; at 7.69 µM (top of the series) unless noted
Summary of the method: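 ME-180 SIE-bla cells; overnight plating; cpd + IL-6 40 pM, 5 h, 37 C; LiveBLAzer 2.5 h RT; 460/530 nm emission ratio. Normalized to 300 pM IL-6 and 125 nM JAK inhibitor controls.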

[11] = target: 3',5'-cyclic-AMP phosphodiesterase 4B (Homo sapiens) (UniProt Q07343); assay: qHTS Assay for Inhibitors of PDE-IV (AID 607; active = well fitted activation curve with a large enough effect in the main read-out, with a control signal flat, not every such curve was filed as active)
Summary of the method: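 ACTOne HEK293 cells carry a modified cAMP-gated CNG channel and express endogenous PDE4; plated 1000 cells/well, compounds up to 22.9 uM final. Membrane-potential dye fluorescence (ex 535/em 590) was read; parental cells received 10 uM forskolin + 100 uM RO 20-1724.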

[12] = target: Guanine nucleotide-binding protein G(i) subunit alpha-1 (Homo sapiens) (UniProt P63096); assay: qHTS Assay for Inhibitors of RGS12 GoLoco Motif Activity (Green Fluorophore) (AID 879);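 also: negative values mean loss of peptide binding seen as reduced polarization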
Summary of the method: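 Fluorescence polarization assay: 50 nM Gαi1 with 10 nM FITC-labeled RGS12 GoLoco peptide in 10 mM Tris pH 7.5, 150 mM NaCl, 0.1 mM GDP, 0.05% NP40, 10 min at room temperature with compound.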

[13] = target: Pyruvate kinase PKM (Homo sapiens) (UniProt P14618); assay: qHTS Assay for Activators of Human Muscle Pyruvate Kinase (AID 954; active = well fitted curve in the direction sought with a large enough effect, not every such curve was filed as active)
Summary of the method: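 Luminescence from a luciferase ATP-detection/stop reagent reported PKM2 activity. Reactions contained 0.1 nM purified human enzyme, 0.5 mM PEP, 0.1 mM ADP and 7 mM MgCl2 at pH 7.2, run 1 h at RT.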

[14] = target: Alpha-galactosidase A (Homo sapiens) (UniProt P06280); assay: Counterscreen for Glucocerebrosidase Inhibitors: qHTS Assay for Human alpha-Galactosidase at pH 4.5 (AID 992)
Summary of the method: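 Enzyme at 2 nM final was combined with compound (0.7 nM to 77 uM) and 80 uM 4-methylumbelliferyl alpha-D-galactopyranoside in 50 mM citric acid, 0.005% Tween-20, pH 4.5. After 20 min at room temperature, fluorescence was read (Ex 365/Em 440 nm); AC50 came from Hill fits.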

[15] = target: alpha-glucosidase (Oryza sativa, rice) (UniProt Q653V4); assay: Counterscreen for Glucocerebrosidase Inhibitors: qHTS Assay for Rice alpha-Glucosidase at pH 5.0 (AID 997)
Summary of the method: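 Rice alpha-glucosidase (4 nM final) with 400 uM 4-methylumbelliferyl-alpha-D-glucopyranoside in citrate buffer pH 5.0, 20 min at room temperature, stopped at pH 10; fluorescence 365/440 nm, compounds 0.7 nM–77 uM, AC50 from Hill fits.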

[16] = Validation screen for small molecules that induce DNA re-replication in SW480 colon adenocarcinoma cells (AID 504364)
Summary of the method: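 SW480 cells seeded at 250 per well were exposed to compound or DMSO for 48 hr at 37 C, 5% CO2, then stained with Hoechst for 40 min. DNA content per nucleus was imaged (405 nm ex, 500-530 nm em).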

[17] = target: Muscarinic acetylcholine receptor M1 (Rattus norvegicus) (UniProt P08482); assay: qHTS Assay for Antagonists of Acetylcholine Muscarinic M1 Receptor: Measurement of IP-One Response (AID 944); also: nearly all actives have a fitted effect of over 75% in size
Summary of the method: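 CHO cells expressing rat M1 receptor, recovered overnight, were pre-incubated 10 min with compound, then stimulated 30 min with carbachol at EC80 (200 nM) in LiCl-containing buffer, pH 7.4. IP1 accumulation was read by HTRF (620/665 nm).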

[18] = target: Pyruvate kinase (Leishmania mexicana) (UniProt Q27686); assay: qHTS Validation Assay for Inhibitors of Leishmania Mexicana Pyruvate Kinase (AID 945)
Summary of the method: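 Luminescent ATP detection (PKLight) after a 1 h room-temperature reaction of 0.2 nM LmPYK E451W mutant with 0.5 mM PEP and 0.1 mM ADP at pH 7.2. Activity is normalized to DMSO-only control wells.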

Chain of Calcium and integrin-binding protein 1 (Homo sapiens) (Q99828 whole entry, looked up): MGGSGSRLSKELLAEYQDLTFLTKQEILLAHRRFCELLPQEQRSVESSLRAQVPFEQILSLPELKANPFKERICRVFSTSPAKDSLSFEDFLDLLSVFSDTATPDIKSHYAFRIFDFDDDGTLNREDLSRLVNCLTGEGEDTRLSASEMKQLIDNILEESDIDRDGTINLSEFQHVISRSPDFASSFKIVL
Chain of Guanine nucleotide-binding protein G(i) subunit alpha-1 (Homo sapiens) (P63096 whole entry, looked up): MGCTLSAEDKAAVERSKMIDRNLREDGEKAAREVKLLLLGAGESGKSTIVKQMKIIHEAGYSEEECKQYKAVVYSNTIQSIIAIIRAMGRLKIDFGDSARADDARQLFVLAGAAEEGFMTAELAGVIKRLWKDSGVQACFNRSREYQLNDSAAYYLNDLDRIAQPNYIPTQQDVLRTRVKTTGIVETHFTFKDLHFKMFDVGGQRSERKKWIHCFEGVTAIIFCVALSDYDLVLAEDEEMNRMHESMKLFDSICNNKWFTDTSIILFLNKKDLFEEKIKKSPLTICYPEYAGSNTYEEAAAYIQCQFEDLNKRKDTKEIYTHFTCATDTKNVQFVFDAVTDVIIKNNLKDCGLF
Chain of 3',5'-cyclic-AMP phosphodiesterase 4B (Homo sapiens) (Q07343 whole entry, looked up): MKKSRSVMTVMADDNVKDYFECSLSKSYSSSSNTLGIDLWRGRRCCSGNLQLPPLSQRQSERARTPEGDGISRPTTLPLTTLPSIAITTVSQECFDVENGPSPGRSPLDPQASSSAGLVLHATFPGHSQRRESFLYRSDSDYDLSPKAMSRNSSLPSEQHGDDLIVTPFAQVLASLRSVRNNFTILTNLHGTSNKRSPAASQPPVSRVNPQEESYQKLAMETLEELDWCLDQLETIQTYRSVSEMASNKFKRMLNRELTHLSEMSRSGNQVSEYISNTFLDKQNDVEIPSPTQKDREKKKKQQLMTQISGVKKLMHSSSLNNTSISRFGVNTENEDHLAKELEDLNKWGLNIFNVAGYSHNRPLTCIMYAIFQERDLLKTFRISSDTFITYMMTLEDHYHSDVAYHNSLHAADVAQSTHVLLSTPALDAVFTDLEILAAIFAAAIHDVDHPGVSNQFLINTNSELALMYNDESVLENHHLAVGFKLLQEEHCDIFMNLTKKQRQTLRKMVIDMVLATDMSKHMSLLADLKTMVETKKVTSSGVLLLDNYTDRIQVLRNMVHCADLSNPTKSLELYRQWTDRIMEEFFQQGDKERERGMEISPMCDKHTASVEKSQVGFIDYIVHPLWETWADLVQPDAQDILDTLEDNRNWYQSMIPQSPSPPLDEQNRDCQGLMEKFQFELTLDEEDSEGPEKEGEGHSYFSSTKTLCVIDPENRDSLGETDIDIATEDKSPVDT
Chain of Pyruvate kinase PKM (Homo sapiens) (P14618 whole entry, looked up): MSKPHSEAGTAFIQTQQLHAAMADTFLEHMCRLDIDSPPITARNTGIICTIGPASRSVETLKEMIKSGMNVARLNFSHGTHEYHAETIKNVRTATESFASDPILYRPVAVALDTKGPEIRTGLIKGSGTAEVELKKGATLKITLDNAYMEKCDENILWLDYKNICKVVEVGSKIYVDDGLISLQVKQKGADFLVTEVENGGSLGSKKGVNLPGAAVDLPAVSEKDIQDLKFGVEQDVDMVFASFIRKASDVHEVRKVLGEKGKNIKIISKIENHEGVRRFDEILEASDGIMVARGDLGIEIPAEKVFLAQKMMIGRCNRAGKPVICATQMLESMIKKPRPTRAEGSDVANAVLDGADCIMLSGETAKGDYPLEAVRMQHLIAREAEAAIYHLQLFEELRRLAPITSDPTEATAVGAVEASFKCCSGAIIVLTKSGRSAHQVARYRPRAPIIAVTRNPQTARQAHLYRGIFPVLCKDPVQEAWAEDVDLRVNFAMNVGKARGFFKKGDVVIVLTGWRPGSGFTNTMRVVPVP
Chain of Alpha-galactosidase A (Homo sapiens) (P06280 whole entry, looked up): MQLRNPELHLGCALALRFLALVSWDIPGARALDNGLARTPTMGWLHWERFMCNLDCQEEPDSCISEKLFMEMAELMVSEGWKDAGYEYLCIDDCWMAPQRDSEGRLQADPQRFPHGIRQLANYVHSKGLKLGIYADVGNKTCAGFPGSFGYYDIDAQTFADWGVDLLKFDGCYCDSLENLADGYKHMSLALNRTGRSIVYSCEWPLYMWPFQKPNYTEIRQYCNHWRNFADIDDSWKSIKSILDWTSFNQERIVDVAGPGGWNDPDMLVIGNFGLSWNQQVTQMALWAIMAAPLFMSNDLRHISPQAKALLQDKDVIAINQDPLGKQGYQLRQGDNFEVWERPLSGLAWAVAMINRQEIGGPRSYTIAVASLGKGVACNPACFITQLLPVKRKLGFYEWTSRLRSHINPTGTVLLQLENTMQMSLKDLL
Chain of Cytochrome P450 1A2 (Homo sapiens) (P05177 whole entry, looked up): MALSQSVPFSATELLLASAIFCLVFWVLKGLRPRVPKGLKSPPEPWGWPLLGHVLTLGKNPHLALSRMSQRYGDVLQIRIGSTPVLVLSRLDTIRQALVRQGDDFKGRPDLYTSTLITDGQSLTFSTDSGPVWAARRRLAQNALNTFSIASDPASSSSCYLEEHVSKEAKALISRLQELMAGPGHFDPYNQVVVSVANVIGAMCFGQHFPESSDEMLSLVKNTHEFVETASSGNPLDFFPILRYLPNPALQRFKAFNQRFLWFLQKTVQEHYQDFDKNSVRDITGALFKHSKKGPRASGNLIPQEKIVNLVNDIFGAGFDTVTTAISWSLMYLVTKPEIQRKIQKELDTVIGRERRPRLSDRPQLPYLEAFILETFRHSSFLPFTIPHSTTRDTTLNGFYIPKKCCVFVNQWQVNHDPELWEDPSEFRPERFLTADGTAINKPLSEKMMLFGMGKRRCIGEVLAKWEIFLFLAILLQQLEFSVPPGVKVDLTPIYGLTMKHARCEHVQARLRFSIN
Chain of Muscarinic acetylcholine receptor M1 (Rattus norvegicus) (P08482 whole entry, looked up): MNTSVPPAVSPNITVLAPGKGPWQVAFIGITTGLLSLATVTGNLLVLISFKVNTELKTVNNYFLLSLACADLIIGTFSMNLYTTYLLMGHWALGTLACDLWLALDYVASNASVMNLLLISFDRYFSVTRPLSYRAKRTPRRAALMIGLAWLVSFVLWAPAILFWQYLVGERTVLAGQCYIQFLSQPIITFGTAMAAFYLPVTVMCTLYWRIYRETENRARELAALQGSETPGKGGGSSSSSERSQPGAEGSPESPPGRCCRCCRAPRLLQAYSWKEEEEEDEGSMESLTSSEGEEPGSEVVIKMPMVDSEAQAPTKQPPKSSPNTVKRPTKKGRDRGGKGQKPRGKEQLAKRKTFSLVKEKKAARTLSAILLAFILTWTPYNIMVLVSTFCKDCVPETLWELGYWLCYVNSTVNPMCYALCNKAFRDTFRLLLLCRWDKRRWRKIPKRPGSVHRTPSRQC
Chain of Pyruvate kinase (Leishmania mexicana) (Q27686 2-499 E452W): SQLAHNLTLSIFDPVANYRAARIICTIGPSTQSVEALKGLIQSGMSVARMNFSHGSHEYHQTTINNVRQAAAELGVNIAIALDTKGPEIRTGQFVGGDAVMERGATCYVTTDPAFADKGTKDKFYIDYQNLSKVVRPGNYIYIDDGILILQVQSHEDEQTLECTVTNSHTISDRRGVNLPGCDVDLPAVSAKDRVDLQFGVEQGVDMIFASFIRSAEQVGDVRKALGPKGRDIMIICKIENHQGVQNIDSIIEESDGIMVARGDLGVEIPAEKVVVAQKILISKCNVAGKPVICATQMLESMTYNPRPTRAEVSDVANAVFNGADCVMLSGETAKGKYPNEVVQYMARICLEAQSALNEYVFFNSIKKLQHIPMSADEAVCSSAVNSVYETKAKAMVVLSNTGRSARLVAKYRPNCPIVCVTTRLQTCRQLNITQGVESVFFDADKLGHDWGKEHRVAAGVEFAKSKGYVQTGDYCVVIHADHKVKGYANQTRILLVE

## CC(O)[C@@H](O)[C@H]1CNc2nc(N)[nH]c(=O)c2N1 (stereo partly specified)
[1]
  Potency: inactive
[2]
  Potency: inactive
[3]
  Potency: inactive

## CN(C)C1C(=O)C(C(N)=O)=C(O)[C@@]2(O)C(=O)C3=C(O)c4c(O)ccc(Cl)c4[C@@H](O)C3C[C@@H]12 (stereo partly specified)
[3]
  Potency: 0.891 µM (active)
[4]
  outcome: inactive

## Cc1cnc(-c2ccccc2C(C)C)nc1NCc1ccc(-c2ccc(F)nc2)cc1
[5]
  Potency: 112 µM (active)

## OC[C@H]1O[C@@H](n2cnc3c(N[C@H]4CC5CCC4C5)ncnc32)[C@H](O)[C@@H]1O (stereo partly specified)
[1]
  Potency: inactive
[2]
  Potency: inactive

## CCOc1ccc(CCNC(C)=O)cc1OCC
[5]
  Potency: inactive

## CCOC(=O)c1[nH]c2c(c1C)C(=S)CC(c1ccco1)C2 (stereo unspecified)
[5]
  Potency: 39.8 µM (active)

## CN1CCc2cc(Cl)c(O)cc2C(c2ccccc2)C1 (stereo unspecified)
[1]
  Potency: 7.94 µM (active)
[2]
  Potency: 11.2 µM (active)
[3]
  Potency: 4.47 µM (active)
[4]
  outcome: inactive

## CSc1nc(N)c2ncn([C@@H]3O[C@H](COP(=O)(O)OP(=O)(O)O)[C@H](O)[C@H]3O)c2n1
[1]
  Potency: inactive
[2]
  Potency: inactive
[3]
  Potency: inactive
[4]
  outcome: inactive

## Nc1nc2c(nc(Br)n2C2O[C@H]3COP(=O)(O)O[C@@H]3C2O)c(=O)[nH]1 (stereo partly specified)
[3]
  Potency: 6.31 µM (active)

## CN1C[C@H](C(=O)N[C@]2(C)O[C@@]3(O)C4CCCN4C(=O)[C@H](Cc4ccccc4)N3C2=O)C[C@@H]2c3cccc4[nH]cc(c34)C[C@H]21 (stereo partly specified)
[6]; parasite line A
  Potency: 8.91 µM (active)
[6]; parasite line B
  Potency: 4.47 µM (active)

## CCSC(N)=Nc1ccc(C(F)(F)F)cc1
[7]
  activity change, negative = inhibition: -5.3% [at 38 µM]
[8]
  Potency: 2.51 µM (active)
[9]
  activity change, negative = inhibition: 0.554% [at 38 µM]
[10]
  activity, negative = inhibition: 13.4% [at 38 µM]
[11]
  Potency: inactive
[12]
  outcome: inactive
[13]
  outcome: inactive
[14]
  outcome: inactive
[15]
  outcome: inactive
[1]
  Potency: inactive
[4]
  outcome: inactive
[16]
  outcome: inactive

## CC(C)CN(C)c1nc(N)c(C(=O)N=C(N)N)nc1Cl
[9]
  activity change, negative = inhibition: -14% [at 38 µM]
[10]
  activity, negative = inhibition: -2.92% [at 38 µM]
[11]
  Potency: inactive
[12]
  outcome: inactive
[17]
  Potency: inactive
[18]
  Potency: inactive
[13]
  outcome: inactive
[14]
  outcome: inactive
[15]
  outcome: inactive
[1]
  Potency: 11.2 µM (active)
[2]
  Potency: 11.2 µM (active)
[3]
  Potency: 2.82 µM (active)

## COC(=O)c1ccc(O)c2ncc(-c3ccc(C(=O)N4CCNCC4)cc3)cc12
[5]
  Potency: inactive
